The values that follow come from PubChem BioAssay (NCI).

Structures are written as SMILES. “And” between values parts separate entries of the source, which are not always exact repeats. Equal entries are not always repeated. This is part of a sample that, as a whole, favours compounds with a hit. Of some 83,000 tested, about 20% had one in any assay.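 Treatment: one concentration, 48 hours, 96-well format. Scoring: percent growth, with anything below 10 considered active.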 Values without a mark were called inactive. The source made the active and inactive calls.

Test in all cases: NCI-60 one-dose screen, 48 h (100 = growth as untreated, 0 = no growth, -100 = all killed)
Holding throughout (settings): 10 µM

The subject of experiment [1] is T-47D breast.
For experiment [2], the system named is BT-549 breast.
Experiment [3] deals with MDA-MB-435 melanoma.
In experiment [4] the test system is SW-620 colon.
Experiment [5] has as its system MCF7 breast.
The test system of experiment [6] is HCT-116 colon.
Experiment [7] has as its system HCC-2998 colon.
Experiment [8] has as its system KM12 colon.
Experiment [9] has as its system MDA-MB-468 breast.

On to `O=c1oc2ccc(-c3ccc(F)cc3F)cc2c(=O)n1-c1ccc(Cl)c(C(F)(F)F)c1`, for which the growth in experiment [1] was -12.5% (active); in experiment [2], -37.4% (active); in [3], -5.35% (active); in experiment [4], 13%; in experiment [5], -16.2% (active); in experiment [6], 9.46% (active). Moreover, the growth in [7] is 2.17% (active); in experiment [8] it was -14% (active); in [9], 3.54% (active) and -40.4% (active).

`CN1CCc2c(sc3ncnc(N/N=C/c4cn(-c5ccccc5)nc4-c4ccc(Br)cc4)c23)C1`: the growth in experiment [1] is 74.2%; in experiment [2], 83.4%; in [3], 66.1%; in experiment [4], 11%; in experiment [5] it was -3.07% (active); in [6], 1.25% (active). Moreover, the growth in experiment [7] is 27.1%; in [8] it was 44.9%; in experiment [9] it was 16.8%.

Regarding `Cc1ccc(-c2nc(Nc3ccc(C)c(S(N)(=O)=O)c3)c3ccccc3n2)cc1`, the growth in [1] is 84.2%; in [2], 104%; in experiment [3], 74.6%; in [4] it was 37.2%; in experiment [5] it was 26.2%; in [6], 29.5%. Moreover, the values for the growth in experiment [7], in experiment [8] and in [9] were 49.5%, 40% and 1.27% (active), respectively.

On to `CCCCCc1ccc(S(=O)(=O)N(C(C)=O)c2cc(-c3csc(N(C)C(C)=O)n3)ccc2N2CCN(C)CC2)cc1`, for which the growth in [1] is 30.4%; in [2], 73.9%; in [3], -97.4% (active); in [4], -77.9% (active); in [5], -73.1% (active); in experiment [6] it was -87.8% (active). In addition, the growth in experiment [7] was -67.8% (active); in experiment [8] it was 15.7%; in experiment [9], 20.9%.

As for `CC(C)C(=O)Nc1ccc(C(=O)NC(=S)Nc2ccc(C(=O)O)cc2)cc1`, the growth in experiment [1] was 98.9%; in experiment [2] it was 79.5%; in [3] it was 102%; in experiment [4], 107%; in experiment [5], 99.9%; in experiment [6], 104%. In addition, the growth in experiment [7] was 110%; in experiment [8], 106%; in experiment [9], 96%.

On to `COc1ccc(CN2[C@@H](C(=O)NCc3ccc(C(=O)NO)cc3)Cc3c([nH]c4ccccc34)[C@@H]2C2CC2)cc1`, for which the growth in experiment [1] is 3.04% (active); in experiment [2], 43.3%; in experiment [3], -42.1% (active); in experiment [4], -21.5% (active); in [5], 14.1%; in experiment [6] it was 12.9%. Also, the growth was 25.1% in experiment [7], 20.3% in experiment [8] and -3.5% (active) in experiment [9].

In the case of `O=C1NC(=NC23CC4CC(CC(C4)C2)C3)N/C1=C\c1ccc2ncsc2c1`, the growth in [1] was -0.474% (active); in [2] it was -11.5% (active); in experiment [3] it was 17.8%; in experiment [4] it was 5.03% (active); in experiment [5] it was -9.76% (active); in experiment [6], 14.1%. Also, the growth in experiment [7] is 16.2%; in experiment [8], 2.26% (active); in experiment [9], -48.2% (active).

`CCOC(=O)C(Cc1ccccc1)N1C(=O)/C(=C/N2N=C(c3ccc(OC)cc3)CC2c2ccc3ccccc3c2)SC1=S` (stereo unspecified): the growth in experiment [1] was 14.6%; in experiment [2] it was -6.78% (active); in experiment [3] it was 16.3%; in experiment [4], 13.4%; in experiment [5] it was 0.163% (active); in experiment [6], 7.1% (active). Moreover, the growth is -92% (active) in experiment [7], 9.78% (active) in [8] and -34.1% (active) in experiment [9].

Regarding `COc1ccc2[nH]c(=O)c(CSc3ccc(Nc4nccc(-c5ccc(Cl)cc5)n4)cc3)cc2c1`, the growth was 78.6% in experiment [1]; 104% in [2]; 111% in [3]; 105% in experiment [4]; 84.5% in experiment [5]; 78.9% in [6]. In addition, the results for the growth in experiment [7], in experiment [8] and in experiment [9] were 115%, 102% and 97.9%, respectively.

Turning to `NC1=NC(c2ccccc2Cl)N=C(Nc2nn[nH]n2)N1` (stereo unspecified), the growth is 99.1% in experiment [1]; 107% in experiment [2]; 102% in [3]; 106% in experiment [4]; 93.3% in experiment [5]; 103% in experiment [6]. The growth in [7] is 104%; in experiment [8] it was 100%; in [9] it was 103%.

Consider `Cc1ccc(C(=O)NNC(=O)CSc2nc3ccccc3c(=O)[nH]2)cc1`, for which the growth is 95.8% in experiment [1]; 94.2% in experiment [2]; 101% in experiment [3]; 103% in experiment [4]; 92.3% in [5]; 107% in experiment [6]. Also, the growth was 105% in experiment [7], 107% in experiment [8] and 84.6% in experiment [9].

Regarding `Cn1cc(/C=N/Nc2ccnc3cc(Cl)ccc23)c2ccccc21`, the growth in experiment [1] is -60.9% (active); in experiment [2] it was -64.6% (active); in [3], -83.5% (active); in experiment [4], -62.8% (active); in experiment [5], -78.4% (active); in [6], -46.5% (active). Further, the growth in experiment [7] was -87.8% (active); in experiment [8], -94.3% (active); in [9], -83.5% (active).

`Cn1cc(-c2cc(N)n3nc(-c4c[nH]c5ccc(Br)cc45)cc3n2)c2cccnc21`: the growth in experiment [1] was -75.7% (active); in experiment [2], -83.7% (active); in experiment [3], -77.7% (active); in experiment [4] it was -78.6% (active); in [5], -78.5% (active); in [6], -87.9% (active). Also, the growth in experiment [7] is -97.8% (active); in experiment [8], -78.3% (active); in experiment [9], -92.1% (active).

With `O=C1Nc2cc(-c3ccc(NC(=O)c4cccc([N+](=O)[O-])c4)cc3)ccc2/C1=C/c1ccc[nH]1`, the growth was 27.5% in experiment [1]; 120% in experiment [2]; 105% in experiment [3]; 79.8% in experiment [4]; 2.65% (active) in experiment [5]; 103% in [6]. Besides, the growth in experiment [7] is 62.2%; in experiment [8], 14.5%; in experiment [9], -10.9% (active).
